Data published in PubChem BioAssay AID652016 (National Center for Advancing Translational Sciences (NCATS), 2013).
Results filed as inconclusive are left out. Active and inactive are the calls of the source. Calls follow the shape of the dose curve; as a rule, active = well fitted inhibition curve with a large enough effect; inconclusive = small, poorly fitted or top-dose-only effect; inactive = flat fitted curve, though single readings scatter.

Biological target: Luciferin 4-monooxygenase (Photinus pyralis) (UniProt P08659)
Experiment: qHTS Assay for Inhibitors of Firefly Luciferase from the GSK Published Protein Kinase Inhibitor Set
Conditions: purified firefly luciferase, luminescence inhibition; series mostly up to 57.5 µM; activity change, negative = inhibition: at the top concentration
Text: FLuc (firefly luciferase) is the prototypical bioluminescent reporter gene from Photinus pyralis.[1] The enzyme catalyzes the oxidation luciferin via luciferin-AMP to produce light. FLuc is used in cell-based reporter gene-based assays for screening small molecule chemical libraries. However, small molecule luciferase inhibitors present in most large chemical libraries are often enriched in the output of high throughput screens using this reporter sometimes complicating interpretation and candidate selection.
RLuc is a bioluminescent reporter gene luciferase from Renilla reniformis, also known as the sea pansy. RLuc uses the luciferin substrate coelenterazine. RLuc is often used in combination with the nonhomologous luciferase FLuc (firefly luciferease) as a trasfection or pathway normalization control. Recently, non-homologous reporters have been described for high throughput screening 'coincidence' reporter gene strategies.
1. Fan F, Wood KV (2007) Bioluminescent assays for high-throughput screening. Assay Drug Dev Technol 5: 127-136.
2. Thorne N, Inglese J, Auld DS (2010) Illuminating insights into firefly luciferase and other bioluminescent reporters used in chemical biology. Chem Biol 17: 646-657.
3. […] Chem Biol 19: 1060-1072.
4. Michelini E, Cevenini L, Mezzanotte L, Coppa A, Roda A (2010) Cell-based assays: fuelling drug discovery. Anal Bioanal Chem 398: 227-238.
5. Cheng KC, Inglese J (2012) A coincidence reporter-gene system for high-throughput screening. Nat Methods 9: 937.
Biochemical firefly luciferase enzyme assay
NCGC Assay Protocol Summary:
Reagents: 50mM Tris acetate, pH 7.5; 10mM Mg acetate; 10uM D-luciferin (Sigma #L9504); 10uM ATP; 0.01% Tween-20; 0.05% BSA; 10nM P. pyralis luciferase (Sigma #L9506)
Control compounds used were two known firefly luciferase inhibitors (compounds (2) and (5) in Auld et al., 2010), and DMSO.
Three microliters containing firefly luciferase substrates in buffer (final concentrations: 50mM Tris acetate, pH 7.5, 10mM Mg acetate, 0.01% Tween-20, 0.05% BSA, 10uM D-luciferin, and 10uM ATP) are dispensed into each well of a Greiner white, solid-bottom 1536-well format plate using a flying reagent dispenser (FRD). These assay plates were then treated with 23nL of compound or DMSO using a Kalypsys pin tool, which allows for delivery of a 7-point interplate titration of each compound to the assay plates (quantitative HTS), with final compound concentrations ranging from approximately 60uM to 300pM. One microliter of firefly luciferase in 50mM Tris-acetate buffer was then delivered by FRD to each well for a final enzyme concentration of 10nM. Luciferase activity was then measured using an Envision plate reader (PerkinElmer), with an average incubation time of 5 min.
% is scaled to controls: 0 for no effect and ±100 for the full control effect; potency is read from the fitted curve at half-maximal effect.

Luciferin 4-monooxygenase (Photinus pyralis), sequence (P08659 whole entry, looked up): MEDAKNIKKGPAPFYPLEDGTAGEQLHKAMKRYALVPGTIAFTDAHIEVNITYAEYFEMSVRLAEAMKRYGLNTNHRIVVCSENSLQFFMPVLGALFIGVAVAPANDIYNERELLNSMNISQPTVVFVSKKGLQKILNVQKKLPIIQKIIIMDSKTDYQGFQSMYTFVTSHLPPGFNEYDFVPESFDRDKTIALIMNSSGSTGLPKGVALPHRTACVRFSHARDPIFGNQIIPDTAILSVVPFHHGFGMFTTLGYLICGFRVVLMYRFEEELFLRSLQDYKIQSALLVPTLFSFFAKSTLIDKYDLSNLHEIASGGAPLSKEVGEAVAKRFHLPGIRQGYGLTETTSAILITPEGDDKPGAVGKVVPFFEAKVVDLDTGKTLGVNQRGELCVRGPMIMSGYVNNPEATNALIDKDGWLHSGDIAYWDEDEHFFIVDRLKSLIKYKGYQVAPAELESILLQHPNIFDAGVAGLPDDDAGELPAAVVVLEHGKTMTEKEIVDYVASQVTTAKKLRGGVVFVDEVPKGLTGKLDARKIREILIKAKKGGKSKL

Potency, active:
c1ccc(Cc2nc3ccc(Nc4ncnc5ccccc45)cc3[nH]2)cc1 16.3 µM
COc1ccc(-c2cc3c(N)ncnc3o2)cc1 6.51 µM
COc1ccc(Nc2ncc(-c3ccccc3)o2)cc1OC 5.8 µM
CN(c1ccc(NC(=O)Nc2c(Cl)cccc2Cl)cc1)c1ccnc(Nc2cccc(CS(C)(=O)=O)c2)n1 0.58 µM
NC(=O)c1cccc(Nc2nccc(Nc3cccc(F)c3)n2)c1 0.73 µM
COC(=O)Nc1nc2ccc(Oc3ccc(NC(=O)Nc4cccc(C(=O)O)c4)cc3)cc2[nH]1 0.116 µM
NC(=O)c1cccc(Nc2nccc(Nc3cccc4[nH]ncc34)n2)c1 13 µM
CN(C)CCOc1ccc(-c2nc(-c3ccc4c(c3)CCC4=NO)c(-c3ccncc3)[nH]2)cc1 14.6 µM
Cc1ccc(Nc2ccnc(Nc3cccc(C(N)=O)c3)n2)cc1O 1.46 µM
Cc1c2ccc(N(C)c3ccnc(Nc4cccc(S(N)(=O)=O)c4)n3)cc2nn1C 13 µM

Potency, inactive:
COc1cc2ncn(-c3cc(OC(C)c4ccccc4Cl)c(C(N)=O)s3)c2cc1OC (stereo not given)

Activity change, negative = inhibition, inactive:
Nc1nccc(-c2c(-c3ccc(F)cc3)ncn2CCCN2CCOCC2)n1 5.8%
CN(C)CCCn1c(-c2nonc2N)nc2cnccc21 10.5%
CCn1c(-c2nonc2N)nc2c(C#CC(C)(C)O)ncc(OCC3CCCN3)c21 (stereo not given) -25.6%
COc1cc2ncn(-c3cc(OCc4ccccc4Cl)c(C(N)=O)s3)c2cc1OC 8.26%
NS(=O)(=O)c1ccc(N=Nc2c(O)[nH]c3ccc(C(=O)NCCCn4ccnc4)cc23)cc1 7.5%
COc1cc2ncn(-c3cc(OCc4ccccc4C(F)(F)F)c(C(N)=O)s3)c2cc1OC -6.98%
Cc1ccc2c(-c3ccnc(Nc4ccc5c(c4)OCCO5)n3)c(-c3ccc(C(F)(F)F)cc3)nn2n1 -0.549%
Fc1cccc(COc2ccc(Nc3ncncc3C#Cc3ccccc3)cc2Cl)c1 1.29%
N#Cc1ccc(Oc2nccc(-c3c(-c4ccc(F)cc4)ncn3C3CCNCC3)n2)cc1 3.97%
c1ccc(-c2[nH]ncc2-c2ccnc(-c3ccc(OCCN4CCOCC4)cc3)c2)nc1 2.73%
O=C(Nc1ccc(Oc2ccc3nc(NC(=O)c4ccccc4)[nH]c3c2)cc1)Nc1cc(C(F)(F)F)ccc1F -14.8%
CNC(=O)c1cncc(C=Cc2ccccc2C)c1 9.18%
CS(=O)(=O)CCN(CC#N)Cc1ccc(-c2ccc3ncnc(Nc4ccc(OCc5cccc(F)c5)c(Cl)c4)c3c2)o1 8.94%
CCS(=O)(=O)c1ccc(OC)c(Nc2ncc(-c3cccc(F)c3)o2)c1 7.1%
c1ccc(-c2nc3n(c2-c2ccc4c(c2)OCO4)CCC3)nc1 -4.35%
CC(=O)NCc1cccc(C#Cc2cncnc2Nc2ccc(OCc3cccc(F)c3)c(Cl)c2)c1 -82.4%
Cc1ccc(NC(=O)c2ccnc(N3CCCC3)c2)cc1-c1ccc(C(=O)NCC2CC2)cc1 -8.62%
CCN1CCC(CC(=O)Nc2n[nH]c3nc(-c4cccs4)c(Br)cc23)CC1 3%
Fc1cccc(COc2ccc(Nc3ncnc4cc(-c5ccc[nH]5)sc34)cc2Cl)c1 -9.56%
c1ccc(-c2[nH]ncc2-c2ccnc(-c3ccc(OCCn4ccnc4)cc3)c2)nc1 0.937%
Cc1cccc(-c2[nH]ncc2-c2ccc3ncccc3n2)n1 13.3%
CC(Oc1cc(-n2cnc3ccc(OCC4CCN(C)CC4)cc32)sc1C(N)=O)c1ccccc1C(F)(F)F (stereo not given) 3.41%
CC1=C(C(=O)Nc2cc(Cl)c3[nH]ncc3c2)C(c2ccc(C(F)(F)F)cc2)CC(=O)N1 (stereo not given) 7.74%
COc1ccc(C2=C(N3CCc4ccccc43)C(=O)NC2=O)cc1 -13.5%
NCc1ccc(-n2c(-c3nonc3N)nc3cnccc32)cc1 12.6%
Oc1cccc(-c2nc(-c3ccccc3)[nH]c2-c2ccncc2)c1 -4.49%
Cc1cccc2c(N=Nc3ccc(S(N)(=O)=O)cc3)c(O)[nH]c12 -17.8%
NS(=O)(=O)c1ccc(N=Nc2c(O)[nH]c3ccc(C(=O)NCCc4cnc[nH]4)cc23)cc1 4.63%
COc1ccc2cc(-c3c(-c4ccncc4)nc(-c4ccc(S(C)=O)cc4C)n3C)ccc2c1 (stereo not given) -15.7%
